About 1,000 (0.32%) of roughly 310,000 compounds were called active. The list is a sample of the results. Entries with a potency or affinity are not part of this list. Values without a mark were called inactive. No rule for the calls is given here.
Experiment: PhoP regulon inhibitors, Salmonella typhi PhoP promoter GFP reporter, confirmatory (AID 1850);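 also: 0% = induced wells with vehicle and 100% = uninduced wells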
Settings: fluorescence, 4 h, at 50 µM, active compounds read high
Molecule `COc1ccc(CNC(=O)CN2C(=O)c3ccccc3C2=O)cc1` has an inhibition of -5.61%. Work on `CC(=O)c1ccccc1OCCn1nc(C(=O)O)c2ccccc2c1=O` yielded an inhibition of 1.39%. For `COc1ccc(S(=O)(=O)N2CCCC2CNC(=O)C(=O)NCCc2ccccc2)cc1` (configuration not stated), the inhibition was 0.4%. In the case of `O=C(Nc1cc(C(F)(F)F)ccc1N1CCOCC1)C1=NN(c2ccccc2)C(=O)CC1`, the inhibition is reported as 0.11%. For `Cc1ccccc1-c1nnn(CC(=O)N(C)CC(=O)Nc2ccccc2C(F)(F)F)n1`, the inhibition was 6.76%. In the case of `COc1c[nH]n(-c2ccccc2)c(=O)c1=O`, the inhibition is reported as 5.23%. For `CN(C)CCCNC(=O)c1ccc(-c2ccccc2)cc1`, the inhibition was 12.6%. Work on `C=CCNC(=O)c1ccc(-c2nc(-c3ccccc3)cs2)cc1` yielded an inhibition of 0.25%. `CC1CCCCC12NC(=O)N(CC(=O)NCc1ccc3c(c1)OCO3)C2=O` (configuration not stated) showed an inhibition of 5.06%. `N#Cc1cc2c(nc1SCC(=O)O)CCCCC2` showed an inhibition of 9.95%. For `CCCNC(=O)c1cn(CC)c2cc(N3CCN(C(=O)c4ccco4)CC3)c(F)cc2c1=O`, the inhibition was 1.38%. With `CCN(CC)CCNC(=O)c1cn(CC)c2cc(N3CCN(C)CC3)c(F)cc2c1=O` the inhibition was -0.07%. `CCn1cc(C(=O)NCC(C)C)c(=O)c2cc(F)c(N3CCN(C(=O)c4ccco4)CC3)cc21` showed an inhibition of 1.03%. Molecule `CCn1cc(C(=O)NCc2ccccc2)c(=O)c2cc(F)c(N3CCN(C(=O)c4ccco4)CC3)cc21` has an inhibition of -5.58%. For `CCn1cc(C(=O)NCCC(C)C)c(=O)c2cc(F)c(N3CCN(C)CC3)cc21`, the inhibition was 5.29%. In the case of `CCCCNC(=O)c1cn(CC)c2cc(N3CCN(C)CC3)c(F)cc2c1=O`, the inhibition is reported as -13.3%. For `CCn1cc(C(=O)NCc2cccc(F)c2)c(=O)c2cc(F)c(N3CCN(C(=O)c4ccco4)CC3)cc21`, the inhibition was -0.01%. Molecule `CCN(CC)CCNC(=O)c1cn(CC)c2cc(N3CCN(C(=O)c4ccco4)CC3)c(F)cc2c1=O` has an inhibition of 5.87%. In the case of `COc1ccc(C(C)NC(=O)Cc2cccs2)cc1` (configuration not stated), the inhibition is reported as 1.87%. For `O=C(Nc1nnc(Cc2ccccc2F)s1)c1ccccc1Cl`, the inhibition was -2.4%. For `O=C(COC(=O)C1CCN(c2ccc(C(F)(F)F)cn2)CC1)NCc1ccc(F)cc1`, the inhibition was 2.12%. With `CC(Oc1ccccc1)C(=O)Nc1ccc(S(=O)(=O)Nc2nccs2)cc1` (configuration not stated) the inhibition was -2.94%. With `COC(=O)c1c(C(=O)OC)c(-c2ccc(OC)cc2)n2c1CS(=O)(=O)C2` the inhibition was -2.28%. With `CCOc1ccccc1N(CC(=O)N1CCOCC1)S(=O)(=O)c1ccccc1` the inhibition was 11.6%. `CCOc1ncccc1C(=O)Nc1cccc(Cl)c1Cl` showed an inhibition of -6.65%. In the case of `COC(=O)c1ccc(C)c(NC(=O)CCc2cc(OC)c(OC)c(OC)c2)c1`, the inhibition is reported as 8.83%. In the case of `COc1cc(/C=N/NC(=O)c2ccncc2)cc(OC)c1OC`, the inhibition is reported as 6.9%. For `COc1cccc(C(O)c2cnc(C(C)C)n2C)c1` (configuration not stated), the inhibition was 5.41%. In the case of `CCCC(=O)Nc1c2c(nn1-c1ccc(F)cc1)CS(=O)(=O)C2`, the inhibition is reported as -3.29%. `CCn1cc(C(=O)NN)c(=O)c2cc(F)c(N3CCOCC3)cc21` showed an inhibition of -10.2%. For `CCCCCCNC(=O)c1cn(CC)c2cc(N3CCN(C)CC3)c(F)cc2c1=O`, the inhibition was -4.8%. `CCn1cc(C(=O)N[C@H](C)c2ccccc2)c(=O)c2cc(F)c(N3CCN(C)CC3)cc21` showed an inhibition of 2.31%. For `CCn1cc(C(=O)NCC2CCCO2)c(=O)c2cc(F)c(N3CCN(C)CC3)cc21` (configuration not stated), the inhibition was 1.91%. For `CCn1cc(C(=O)NCCCO)c(=O)c2cc(F)c(N3CCN(C)CC3)cc21`, the inhibition was 6.73%. With `CCn1cc(C(=O)NN)c(=O)c2cc(F)c(N3CCN(C)CC3)cc21` the inhibition was 3.76%. With `CCCCNC(=O)c1cn(CC)c2cc(N3CCN(C(=O)c4ccco4)CC3)c(F)cc2c1=O` the inhibition was -5.26%. With `Cc1cccn2c(=O)c(C(=O)NCCCN3CC(C)CC(C)C3)c(O)nc12` (configuration not stated) the inhibition was 0.48%. Molecule `COc1cccc2cc(C(=O)OCC(=O)NCc3ccc4c(c3)OCO4)c(=O)oc12` has an inhibition of 7.88%. For `CS(=O)(=O)N1CCN(c2ccccc2NC(=S)NC(=O)c2cccs2)CC1`, the inhibition was -10.5%. With `N#CCSc1nccc(/C=C/c2ccccc2)n1` the inhibition was 6.91%. `O=C(O)C[C@H]1c2cc(F)ccc2S(=O)(=O)N1C1CCCC1` showed an inhibition of -2.28%. `CC(=O)Nc1ccccc1N(C)S(=O)(=O)c1ccc(C)cc1` gave an inhibition of -1.46%. For `Cn1c(=O)n(C)c2cc([N+](=O)[O-])c(N3CCN(C(=O)c4ccc(Cl)cc4)CC3)cc21`, the inhibition was -4.31%. `CCCc1cc(=O)n2[nH]c(C)nc2n1` showed an inhibition of 18.9%. With `Cc1ccc(O)c(C(=O)CC(=O)c2cccc(F)c2)c1` the inhibition was 8.82%. In the case of `Cc1cc(C)c(C(=O)CC(=O)c2ccccc2Cl)c(O)c1`, the inhibition is reported as 11.6%. `O=C(CC(=O)c1ccccc1O)c1ccc(F)cc1` showed an inhibition of 3.76%. Work on `Cc1ccc(C(=O)CC(=O)c2cc(Cl)ccc2O)cc1` yielded an inhibition of -2.62%. For `Cc1ccc(C(=O)CC(=O)c2cccc(F)c2)c(O)c1`, the inhibition was 5.16%. `Cc1cccc(C(=O)CC(=O)c2cc(Cl)ccc2O)c1` gave an inhibition of 1.32%. With `CC(CC(=O)NCc1ccco1)S(=O)(=O)c1ccc2c(c1)CCN2C(=O)C1CC1` (configuration not stated) the inhibition was -3.2%. `O=c1c(C/C=C/c2ccccc2)c(O)ccn1CCc1c[nH]c2ccccc12` showed an inhibition of 4.16%. With `CCOCCOC(NC(=O)c1ccccc1)(C(F)(F)F)C(F)(F)F` the inhibition was -1.49%. In the case of `CCOC(=O)CSc1nc(Nc2ccc3c(c2)OCO3)c2ccccc2n1`, the inhibition is reported as -1.83%. With `O=C(COc1ccc(Br)cc1CNCCCN1CCOCC1)Nc1ccccc1` the inhibition was -6.17%. In the case of `COc1cccc(-c2nc(N)nc(SC)c2C#N)c1`, the inhibition is reported as 5.06%. For `CC(C)n1c(CN2CCN(C)CC2)nc2c1c(=O)n(C)c(=O)n2C`, the inhibition was 2.65%. In the case of `O=c1[nH]c(C2CCN(S(=O)(=O)c3ccccc3)CC2)nc2c1nnn2Cc1ccc2c(c1)OCCO2`, the inhibition is reported as -22.2%. For `OCC1(Cc2ccc(F)cc2)CCCN(CCc2ccccc2)C1` (configuration not stated), the inhibition was 0.44%. Molecule `CCOc1ccccc1NC(=O)c1ccc2c(c1)C(=O)N(CC1CCCO1)C2=O` (configuration not stated) has an inhibition of -5.65%. With `O=C(Nc1ccc(C2=NCCN2)cc1)c1ccc(Cl)c(C(=O)Nc2ccc(C3=NCCN3)cc2)c1` the inhibition was 1.21%. Molecule `Cc1cccc(NC(=O)Nc2ccncc2)c1` has an inhibition of 16.9%. For `C/C(CC(=O)Nc1cc(C)ccn1)=N\NC(=O)c1ccncc1`, the inhibition was 3.7%. Molecule `CCOC(=O)Cn1c(=N)n(CCOc2ccc(OC)cc2)c2ccccc21` has an inhibition of 10.3%. Work on `CCOC(=O)Cn1c(=N)n(CCOc2cccc(C)c2)c2ccccc21` yielded an inhibition of -0.323%. With `O=C(NCc1ccccn1)C1CN(S(=O)(=O)c2ccccc2)CCN1S(=O)(=O)c1ccccc1` (configuration not stated) the inhibition was 1.61%. `Cc1sc2ncnc(SCC(=O)N3CCCC(C(F)(F)F)C3)c2c1C` (configuration not stated) showed an inhibition of 8.83%. `Cc1cc(OCC(=O)N2CCC[C@@H]2C(=O)O)c2c(C)c(C)c(=O)oc2c1` gave an inhibition of 5.08%. Work on `O=C(Nc1ncc([N+](=O)[O-])s1)C1CC(=O)N(c2ccc(F)cc2)C1` (configuration not stated) yielded an inhibition of 13%. With `O=C1CCCN1c1ncc(S(=O)(=O)c2ccc([N+](=O)[O-])cc2)s1` the inhibition was 0.41%. With `O=C(CCc1nnc2ccc(N3CCCCC3)nn12)NCc1ccco1` the inhibition was -3.14%. In the case of `Cc1cc(C)c2nc(N(CCCN(C)C)C(=O)c3ccc(S(=O)(=O)N4CC(C)OC(C)C4)cc3)sc2c1` (configuration not stated), the inhibition is reported as 7.15%. For `O=C1NC(c2ccco2)Nc2ccccc21` (configuration not stated), the inhibition was -3.49%. With `O=C1CC(c2ccco2)Sc2ccccc2N1` (configuration not stated) the inhibition was -2.22%. Molecule `O=C1CC(c2ccccc2)CC(=O)C1=CN1CCCC1` (configuration not stated) has an inhibition of -0.41%. `CC(=O)NNC(=S)NC(=O)c1ccc(C)cc1` gave an inhibition of 9.68%. With `O=C(CCc1ccccc1)NNC(=S)NC(=O)c1ccc(Cl)cc1` the inhibition was 10.2%. For `CC(=O)NNC(=S)NC(=O)c1cccc([N+](=O)[O-])c1`, the inhibition was 5.04%. Work on `Cc1ccc(C(=O)NNC(=S)NC(=O)c2ccc(Cl)cc2)cc1` yielded an inhibition of 6.07%. `COCCCNC(=S)NNC(=O)c1csc(C)n1` gave an inhibition of 3.64%. Work on `COCCCNC(=S)NNC(=O)c1cccnc1` yielded an inhibition of 1.9%. `CC(=O)NC(=S)NNC(=O)CCc1ccccc1` showed an inhibition of -2.11%. Molecule `Cc1ccc(C(=O)NC(=S)NNC(=O)c2ccccc2)cc1` has an inhibition of 19.1%. `CC(C)CN(Cc1cc(=O)oc2cc3c(cc12)CCCC3)CC(C)C` gave an inhibition of 3.63%. `CCOc1ncccc1C(=O)OCCN1C(=O)c2ccccc2C1=O` gave an inhibition of 7.33%. Work on `O=C(NNS(=O)(=O)c1ccccc1)c1cccc([N+](=O)[O-])c1` yielded an inhibition of -3.37%. Work on `Cc1ccc(S(=O)(=O)NCc2cccnc2)c(C)c1` yielded an inhibition of 0.7%. `COc1ccc(-c2nc3n(c(=O)c2C#N)CCS3)cc1` gave an inhibition of 2%. In the case of `CCCNS(=O)(=O)c1cc2c3c(c1)C(C)C(=O)N3CCC2` (configuration not stated), the inhibition is reported as 8.86%. In the case of `CC(=O)c1ccc(NC(=S)N2CCN(CCO)CC2)cc1`, the inhibition is reported as 5.45%. Work on `Cc1cc(C)c(C(N)=O)c(NCCc2ccccc2)n1` yielded an inhibition of -2.71%. `c1ccc(-c2nnc(CSc3nc4ccccc4[nH]3)o2)cc1` showed an inhibition of -20.5%. Molecule `CC1CCCCN1C(=O)c1ccc(NC(=O)c2ccccc2Cl)cc1` (configuration not stated) has an inhibition of 3.28%. Molecule `O=C(CCc1ccccc1)NNC(=O)CCc1ccccc1` has an inhibition of -2.48%. In the case of `O=C(CCc1ccccc1)NNC(=O)c1ccccc1Cl`, the inhibition is reported as 3.05%. With `O=C(NNC(=S)Nc1ccccc1)c1ccc(O)cc1` the inhibition was 9.42%. Work on `O=C(NC(=S)NNC(=O)c1ccccc1O)c1ccccc1` yielded an inhibition of 4.34%.
